# Screens as filed in PubChem.
# DT40 TDP1 no CPT – qHTS for Inhibitors of human tyrosyl-DNA phosphodiesterase 1 (TDP1): qHTS in cells in absence of CPT; DT40 Tdp1-/- hTDP1 cells, no CPT, ATP luminescence, 48 h; Potency, µM (doses to about 46.2 µM), usual class: inhibitors; actives 15% (n = 420,000); AID 686978, 2013; also: nearly all actives have a fitted effect of over 55% in size
#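 Compound effects on proliferation are scored in DT40 Tdp1-/-;hTDP1 cells in the absence of CPT. ATP levels (CellTiter-Glo luminescence) are recorded after a ≥48 hr, 37 °C incubation.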
# TGFb SMAD3 inh – blocks TGF-b signaling | AID 588855 | Potency, µM (titrated, usually from 46.1 µM), actives largely listed as inhibitors | actives 1.2% (n = 410,000) | HepG2 CAGA-GFP TGF-b/SMAD3 reporter, GFP fluorescence, 18 h; TGF-beta stimulated, 500 pg/mL final; also: nearly all actives have a fitted effect of over 65% in size
#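 Inhibition was scored as loss of TGF-beta-induced (500 pg/mL final, 18 hours, 37 degrees C) GFP in HEPG2 cells carrying a CAGA-GFP reporter, in DMEM with 1% FBS. Well GFP was summed per cell; Activity was normalised to unstimulated and stimulated DMSO wells, then concentration-response fitting.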
# TDP1 block – TDP1 (human) enzyme inhibition; Q9NUW8; recombinant TDP1, AlphaScreen DNA substrate cleavage; Potency, µM (top dose mostly 130 µM), actives largely listed as inhibitors; actives 0.28% (n = 350,000); AID 485290; also: nearly all actives have a fitted effect of over 40% in size
# Target sequence (Q9NUW8 whole entry, looked up): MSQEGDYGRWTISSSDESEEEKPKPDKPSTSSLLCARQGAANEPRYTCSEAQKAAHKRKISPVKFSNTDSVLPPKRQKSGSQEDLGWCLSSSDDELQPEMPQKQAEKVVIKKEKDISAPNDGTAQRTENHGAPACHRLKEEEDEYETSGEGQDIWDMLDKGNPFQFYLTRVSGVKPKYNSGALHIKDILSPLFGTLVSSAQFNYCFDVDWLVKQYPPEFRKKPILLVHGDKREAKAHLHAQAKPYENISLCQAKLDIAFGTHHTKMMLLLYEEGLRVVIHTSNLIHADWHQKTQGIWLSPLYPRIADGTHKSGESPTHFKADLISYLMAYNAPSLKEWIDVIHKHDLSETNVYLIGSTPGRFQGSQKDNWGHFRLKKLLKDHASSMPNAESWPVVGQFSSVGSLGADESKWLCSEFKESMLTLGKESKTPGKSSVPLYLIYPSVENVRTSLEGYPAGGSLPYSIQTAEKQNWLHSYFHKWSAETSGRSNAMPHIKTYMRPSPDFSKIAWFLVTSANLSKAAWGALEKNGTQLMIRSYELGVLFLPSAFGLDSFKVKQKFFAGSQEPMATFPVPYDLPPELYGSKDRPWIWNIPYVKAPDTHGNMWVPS
#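 AlphaScreen read-out: signal falls as enzyme removes the 3' tyrosine-FITC from a 5'-biotinylated DNA oligo (15 nM, 5 min, RT). Enzyme was E. coli-made recombinant Tdp1 at 1 nM, exposed to compound for 15 min beforehand; beads 10 ug/ml, 10 min.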
# TDP1 cell CPT – growth inhibition of DT40 Tdp1-/-;hTDP1 cells with camptothecin (screen for TDP1 inhibitors); chicken DT40 Tdp1-/-;hTDP1 cells + 20 nM CPT, ATP luminescence, 48 h; Potency, µM (top dose mostly 46.2 µM), usual class: inhibitors; actives 12% (n = 420,000); AID 686979; also: nearly all actives have a fitted effect of over 55% in size
#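 Cell growth measured by CellTiter-Glo luminescence after a minimum 48 h, 37 C compound exposure with 20 nM CPT in Tdp1-knockout DT40 cells stably expressing hTDP1, seeded 400/well; qHTS titration format.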
# IL1B secr inh – blocks inflammasome-driven IL-1 beta release; THP-1 LPS/ATP IL-1B secretion, AlphaLISA, 16 h; stronger effect = lower value; activity change, % at 57.5 µM; actives 4.7% (n = 360,000); in the data active = activity change below about -50%; inconclusive = mostly about -30% to -49%
#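 Secreted IL-1B measured by AlphaLISA bead assay after 16 h compound exposure of THP-1 cells; compounds (final up to 57.5 uM) added 1 h before LPS (250 ng/mL) and ATP (1.25 mM) stimulation; lower signal means less secretion.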
# HepG2 tox – counter-screen for TGF-b inhibitors: cytotoxicity in HepG2 cells; Potency, µM (highest dose often 46.1 µM), actives largely listed as cytotoxic; actives 0.76% (n = 410,000); HepG2 CAGA-GFP viability, ATP luminescence, 18 h
#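 HepG2 CAGA-GFP cells (1000/well, DMEM with 1% FBS) received compound, then TGF-beta at 500 pg/mL final, and were incubated 18 hours at 37 degrees C. Viability was read by CellTiter-Glo luminescence. Media-only wells were set as complete cell-killing and DMSO as no toxicity.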
# Numbers stand for hits; n = inactive; u = inconclusive; x = no result shown; [ ] = remark or other dose. Most compounds without a hit are left out; they make up all but 18% or so of the library. Unless noted, calls follow the shape of the dose curve; as a rule, active = well fitted curve in the direction sought with a large enough effect; inconclusive = small, poorly fitted or top-dose-only effect, or another doubt; inactive = no such curve, though single readings can be large; an effect the other way counts as inactive or inconclusive.
SMILES,DT40 TDP1 no CPT,TGFb SMAD3 inh,TDP1 block,TDP1 cell CPT,IL1B secr inh,HepG2 tox
O=C(O)c1cc(S(=O)(=O)N2CCN(C(c3ccccc3)c3ccccc3)CC2)ccc1Cl,n,n,x,n,n,n
CCCN(CC(=O)c1cc(C)n(C)c1C)S(=O)(=O)c1cccc(C(F)(F)F)c1,u,n,n,23.1µM,n,n
CCCC[C@H]1COCCS(=O)(=O)N1Cc1ccc(C)cc1,26µM,n,x,u,x,n
COc1cc(-c2nnc(-c3ccc(S(=O)(=O)c4ccccc4)cc3)o2)cc(OC)c1OC,12µM,n,n,12µM,n,n
COc1ccc(N(C(=O)c2snc(C(N)=O)c2N)C(C(=O)NC2CCCC2)c2ccc3ncccc3c2)cc1 (configuration not stated),n,n,n,u,n,n
Cc1c(Cl)cccc1NC(=O)C(C)n1c(=O)cc(C)c2c(C)nn(-c3ccccc3)c21 (configuration not stated),n,n,n,u,x,n
Cc1cc(NC(=O)CS(=O)CC(=O)Nc2c(C)cccc2C)ccc1-n1cnnn1 (configuration not stated),n,n,n,n,n,n
CC(=O)NC(C)(c1ccccc1)c1nc(-c2cccc3cccnc23)cs1 (configuration not stated),15µM,n,x,21µM,n,n
Cc1cccc(C2C=C(c3ccc(F)cc3)Nc3nc4ccccc4n32)c1 (configuration not stated),u,n,n,u,x,n
Cc1ccc(NC(=O)CN(C)C(=O)Cc2c(Cl)cccc2Cl)cc1,16µM,n,n,u,n,n
COc1ccc(OC)c(-c2csc(NC(=O)Cc3ccccc3)n2)c1,u,u,x,u,n,n
Cc1ccc2sc(C)cc(=O)c2c1,n,n,x,n,n,n
Cc1ccccc1OCC(=O)N/N=C/c1cc2ccccc2nc1Cl,15µM,n,n,15µM,n,n
C/C=C/c1ccc(OCCn2nnc3ccccc32)c(OC)c1,15µM,n,x,18µM,n,n
CC(=O)N1c2ccc(S(=O)(=O)N3CCCC(C(=O)Nc4ccc(F)cc4)C3)cc2CC1C (configuration not stated),23µM,n,x,u,n,n
CCCCN(C(=O)/C=C/c1ccc(OC)cc1)C1CCS(=O)(=O)C1 (configuration not stated),n,n,n[0.505 µM],n,n,n
COc1ccc(NC(=O)CS(=O)(=O)Cc2ccccc2)c([N+](=O)[O-])c1,n,n,n,n,n,n
O=C(Nc1cccc(Oc2ccccc2)c1)c1ccc(-n2cncn2)c2ccoc12,u,n,x,18.4µM,n,n
Nc1nc(Nc2cccc(Cl)c2)sc1C(=O)c1ccc(F)cc1,23.1µM,u,n,18.4µM,x,n
Cc1ccc(NC(=O)Cn2c(C)cc(C)c(C#N)c2=O)c(Cl)c1,n,n,n,n,n,n
CCCCCCCN(CC)CCCC(O)c1ccc(NS(C)(=O)=O)cc1 (configuration not stated),n,x,x,u,x,x
COc1ccccc1CNC1CCN(Cc2ccccc2)CC1,u,n,n,u,u,n
COC(=O)Cn1c(N)[n+](Cc2ccccc2)c2ccccc21,n,n,n,n,n,n
O=C1CC(c2ccccc2)Cc2[nH]c(=O)c(-c3nc(-c4cccc(Cl)c4)cs3)cc21 (configuration not stated),5.17µM,n,n,5.17µM,x,n
CCN(CC)c1ccc(-c2nc(-c3ccncc3)no2)cc1[N+](=O)[O-],15µM,u,n,13µM,x,n
SMILES,DT40 TDP1 no CPT,TGFb SMAD3 inh,TDP1 block,TDP1 cell CPT,IL1B secr inh,HepG2 tox
O=C(C[n+]1ccccc1)N/N=C/c1cc(Br)ccc1F,n,u,n,n,n,n
O=C(CCCCn1c(=O)c2ccccc2n(Cc2ccc(F)cc2Cl)c1=O)NCc1ccco1,15µM,n,n,18µM,n,n
CCCCN(CC)CCCNC(=O)c1ccc2c(c1)N(Cc1ccc(C)cc1)C(=O)c1ccccc1S2,5.17µM,14.1µM,n,5.8µM,x,11.2µM
CC(C)C[C@H]1COCCS(=O)(=O)N1Cc1cccc(Cl)c1,u,n,x,15µM,n,n
Cc1ccc2oc(-c3ccccc3)cc(=O)c2c1,n,x,n,n,x,x
COc1ccccc1Nc1nc(NCCC(C)C)nc(N)c1[N+](=O)[O-],18.4µM,u,n,u,n,n
Clc1cccc(Cl)c1C[n+]1cccc2ccccc21,2.1µM,n,x,2.1µM,n,n
COC(=O)C1CCCCN1Cc1ccc2c(c1)CN(C(=O)c1csc(-c3cccs3)n1)CCO2 (configuration not stated),u,x,x,n[9.04 µM],x,x
CC(C)CC1C(=O)N(Cc2cn(CC3CCCCC3)nn2)CCS(=O)(=O)N1Cc1ccc(-c2ccc(Cl)c(Cl)c2)cc1 (configuration not stated),16µM,n,x,u,n,n
Fc1ccc(-c2noc3ncnc(NCc4ccc(Cl)cc4)c23)cc1,u,n,n,u,x,n
CC1CCN(S(=O)(=O)c2ccc(C(=O)Nc3ncccc3O)cc2)CC1,15µM,n,n,u,n,n
Cc1cc(SCC(=O)OC/C(O)=C(\C#N)c2nc3ccccc3[nH]2)c(C)cc1Br,u,n,n,u,-100,n
COc1ccc(S(=O)(=O)Nc2ccc(S(=O)(=O)N3CCCCC3)cc2)cc1C,n,n,n,n,n,n
O=[N+]([O-])c1ccc(/C=N/NC(=S)Nc2ccccc2C(F)(F)F)o1,13µM,n,n,8.2µM,n,n
COc1cc(OC)cc(C(=O)N[C@H](C(=O)OCC(=O)Nc2sccc2C#N)C(C)C)c1,n,n,n,n,n,n
c1cn(-c2ncnc3ccc(-c4ccoc4)cc23)cn1,23.1µM,x,x,18.4µM,x,x
COc1ccc(CN2C(=O)c3cccc4cccc(c34)C2c2nc3ccccc3[nH]2)cc1 (configuration not stated),u,x,x,u,n,x
CCOC(=O)c1c(C)n(-c2ccc(C)cc2)c2ccc(OCC(O)CN3CCN(C)CC3)cc12 (configuration not stated),u,u,n,n,-58,n
Cc1cc(C)cc(NC(=O)CSc2nc(=O)[nH]c3c2CCC3)c1,u,n,n,u,x,n
